EWS-Fli block: EWS/Fli-driven NR0B1 reporter inhibitors, primary screen, A673 cells, NR0B1 luciferase, luminescence, MLPCN library. viability-normalised. inhibition, % at 12.6 µM. 350,000 tested, 0.67% active. AID 651661, 2012;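 active = mean inhibition of at least 50% after viability correction, with every replicate also passing that limit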;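 note: firefly luciferase signal divided by Alamar Blue viability fluorescence both relative to DMSO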
LGR2 antag: inhibitors of bursicon-induced LGR2 CRE-luciferase signal, primary screen, cell-based, HEK293, CRE-luciferase reporter, bursicon stimulation. bursicon-stimulated, 4 h. inhibition, % at 9.99 µM. 380,000 tested, 0.35% active. AID 720647, 2013;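 active = drop in luminescence signal, shown as inhibition above about 50% in the replicate tests, limit read from the data, passing the limit was not always enough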;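 note: agonist challenge used bursicon conditioned medium at about half maximal strength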
EBV LMP1 NFkB: EBV LMP1-driven NF-kappaB luciferase reporter inhibitors, primary screen, cell-based, luminescence, single point; LMP1-induced NF-kappaB luciferase reporter cells; inhibition, % at 12.5 µM; 350,000 tested, 0.69% active; in the data active = inhibition above about 41%;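 note: 0% = neutral control wells and 100% = reference inhibitor control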
TRPM1 prom inh: inhibitors of MITF-dependent TRPM1 promoter reporter, primary screen, cell-based, SK-MEL-5, single point, luciferase; SK-MEL-5 TRPM1 promoter luciferase, 24 h; inhibition, % at 12.5 µM; 330,000 tested, 0.83% active; AID 488899, 2010;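 active = mean inhibition across replicates of 60% or more, whatever share of single replicates reaches that level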
PGC1a acetyl inh: inhibitors of PGC1a acetylation signal, primary screen, cell-based, U2OS, AlphaScreen, inhibitor mode; AlphaScreen anti-acetyl-lysine; with virally co-expressed GCN5 acetyltransferase; AID 651687, 2012; inhibition, % at 15.6 µM; 350,000 tested, 0.17% active;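 active = every replicate shows inhibition of at least 40%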;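 note: 0% = neutral control wells and 100% = positive control wells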
PAX8 inh HTS: inhibitors of PAX8-driven TPO luciferase reporter, primary screen, RMG-I cells, single concentration; SteadyGlo, 24 h; inhibition, % at 12.6 µM; 360,000 tested, 1.2% active; AID 652154, 2013;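 active = mean replicate inhibition at least 60% with every replicate also reaching 60%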;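 note: luciferase light reporting Pax8 driven TPO promoter activity; plate controls were median of neutral control wells for no effect and mitoxantrone controls for full effect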
Numbers without * were called inactive; ! = not active in a repeat. The list is not random: actives were taken first. Their share in the collection is about 2.2%.

`C[C@H](CO)N1C[C@H](C)[C@@H](CN(C)C(=O)c2ccccc2F)Oc2ncc(-c3ccccc3)cc2C1=O` gave EWS-Fli block 7, LGR2 antag -2, PGC1a acetyl inh -23 and PAX8 inh HTS -25.
`Cc1ccc2sc(N(CCCN(C)C)C(=O)CCS(=O)(=O)c3ccccc3)nc2c1C` gave LGR2 antag 5, EBV LMP1 NFkB 8, TRPM1 prom inh 33 and PAX8 inh HTS 81*.
Screening COc1ccc(S(=O)(=O)N(C)C[C@@H]2OCCCC[C@@H](C)Oc3ccc(NS(=O)(=O)c4ccc(F)cc4)cc3C(=O)N([C@@H](C)CO)C[C@@H]2C)cc1 returned EWS-Fli block 10, LGR2 antag -6, PGC1a acetyl inh -4 and PAX8 inh HTS 7.
`CC(C)C[C@H](NC(=O)c1nc[nH]c1C(=O)NC(c1ccccc1)c1ccccc1)C(=O)OC(C)(C)C` gave EWS-Fli block 23, LGR2 antag 23, EBV LMP1 NFkB -19, TRPM1 prom inh 9, PGC1a acetyl inh -7 and PAX8 inh HTS 67*.
Screening CCCC#Cc1cnc2c(c1)C(=O)N([C@H](C)CO)C[C@H](C)[C@H](CN(C)Cc1ccncc1)O2 returned EWS-Fli block -9, LGR2 antag 8, PGC1a acetyl inh -4 and PAX8 inh HTS -14.
`COc1ccc(S(=O)(=O)Nc2ccc3c(c2)C(=O)N([C@@H](C)CO)C[C@@H](C)[C@@H](CN(C)Cc2ccc(C(=O)Nc4ccccc4N)cc2)O3)cc1` gave EWS-Fli block 49, LGR2 antag 13 and PGC1a acetyl inh 13.
`C[C@]12CC[C@@H]3c4ccc(OS(=O)(=O)O)cc4CC[C@H]3[C@@H]1CCC2=O` gave EWS-Fli block 2, LGR2 antag 18, EBV LMP1 NFkB 66*!, TRPM1 prom inh -1, PGC1a acetyl inh 33 and PAX8 inh HTS 2.
C[C@@H]1CN([C@@H](C)CO)C(=O)c2cc(C#CCN(C)C)cnc2O[C@H]1CN(C)Cc1ccc(-c2ccccc2)cc1 was read as EWS-Fli block 73*!, LGR2 antag -9 and PGC1a acetyl inh -46.
Screening CO[C@H]1CN(C)C(=O)c2cc(NC(=O)c3ccccc3F)ccc2OC[C@@H](C)N(C(C)=O)C[C@@H]1C returned EWS-Fli block 4, LGR2 antag 0, PGC1a acetyl inh 130* and PAX8 inh HTS -10.
`O=C(N/N=C/c1ccc([N+](=O)[O-])s1)c1ccccc1Br` gave EWS-Fli block 48, LGR2 antag -1, EBV LMP1 NFkB 8, TRPM1 prom inh 90* and PGC1a acetyl inh -48.
O=C(C[C@H]1C=C[C@@H](NC(=O)c2ccncc2)[C@H](CO)O1)NCC1CCCCC1 was read as EWS-Fli block 3, LGR2 antag 13 and PGC1a acetyl inh 1.
CC(=O)N1CC2(C1)[C@H](c1ccccc1)[C@@H](CO)N2Cc1cccc(Cl)c1 was read as EWS-Fli block 0, LGR2 antag -15, PGC1a acetyl inh -3 and PAX8 inh HTS -11.
`NC(=S)N=Nc1c(O)n(Cc2ccc(F)cc2)c2ccccc12` gave LGR2 antag 2, EBV LMP1 NFkB 8, TRPM1 prom inh 4 and PAX8 inh HTS 27.
Screening c1ccc(N=Nc2ccc(C3=NCCO3)cc2)cc1 returned EWS-Fli block 43, LGR2 antag 81*, EBV LMP1 NFkB 8, PGC1a acetyl inh 1 and PAX8 inh HTS -44.
Screening O=C1C(C2=C(O)c3ccccc3C2=O)=Nc2ccccc21 returned EBV LMP1 NFkB 28, TRPM1 prom inh 66* and PGC1a acetyl inh -6.

Source: PubChem BioAssay (Broad Institute)
